The source of these data is PubChem BioAssay (Tox21).

Several values for one entry are separate records, joined by “and”; a condition that tells them apart may be missing. Identical values can stand only once. Inconclusive results are not listed. More than one record can exist for a structure, and the calls need not agree. Activity calls are given as the source filed them. Calls follow the shape of the dose curve; as a rule, active = well fitted curve in the direction sought with a large enough effect in the repeat runs; inconclusive = weak or mixed curves; inactive = no such curve, though single readings can be large; an effect the other way counts as inactive or inconclusive.

Assay [1] in a line: qHTS RealTime-Glo MT Cell Viability Assay in HEK293 cells - 40 hour (AID 1224874). Also: nearly all actives have a fitted effect of over 50% in size. To be noted: RealTime-Glo luminescence; max response: stronger effect = lower value. The method in brief: (§1)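 qHTS format; HEK293 cells with NanoLuc/prosubstrate reagent, 37 C/5% CO2 for 5 h pre-dosing; compounds 23 nL in DMSO; luminescence at each time point reflects viable cells.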
Assay [2] in a line: A CellTox Green Cytotoxicity Assay to monitor cytotoxicity in HEK293 cells - 24 hour (AID 1224875). Also: series mostly up to about 77 µM; nearly all actives have a fitted effect of over 45% in size. The gist of the method:
(§2)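 Each value comes from one timepoint of a single continuous run in which HEK293 cells with CellTox Green were exposed to compound for up to 40 h at 37 C, dye fluorescence rising with cell death.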

Assay [3] is described as follows: A CellTox Green Cytotoxicity Assay to monitor cytotoxicity in HepG2 cells - 16 hour (AID 1224876). Also: nearly all actives have a fitted effect of over 45% in size. The gist of the method:
(§3)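 Continuous culture of HepG2 cells with a membrane-impermeant DNA dye; rising fluorescence marks dead cells. Compound exposure lasted up to 40 h at 37 C, with reads every 8 h from 0 h.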

Assay [4] is described as follows: qHTS RealTime-Glo MT Cell Viability Assay in HepG2 cells - 32 hour (AID 1224877). Also: nearly all actives have a fitted effect of over 55% in size. The method in brief:
(§4)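 qHTS, HepG2, 600 cells/well, RealTime-Glo (NanoLuc + prosubstrate) added with cells; 5 h preincubation; DMSO compound addition; 37 C; luminescence at 0/8/16/24/32/40 h.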
A general note: In qHTS, concentration-response curves come from the screen itself.

The nature of assay [5]: A CellTox Green Cytotoxicity Assay to monitor cytotoxicity in HepG2 cells - 24 hour (AID 1224878). Also: nearly all actives have a fitted effect of over 45% in size. The method in brief:
as §3

The nature of assay [6]: A CellTox Green Cytotoxicity Assay to monitor cytotoxicity in HepG2 cells - 40 hour (AID 1224879). Also: nearly all actives have a fitted effect of over 40% in size. The gist of the method: as §3
Assay [7] is described as follows: qHTS RealTime-Glo MT Cell Viability Assay in HEK293 cells - 0 hour (AID 1224880). Also: top concentration of the series differs between compounds; nearly all actives have a fitted effect of over 45% in size. The gist of the method:
as §1

Assay [8] is described as follows: A CellTox Green Cytotoxicity Assay to monitor cytotoxicity in HEK293 cells - 32 hour (AID 1224881). Also: nearly all actives have a fitted effect of over 40% in size. The gist of the method: as §2
The nature of assay [9]: A CellTox Green Cytotoxicity Assay to monitor cytotoxicity in HepG2 cells - 0 hour (AID 1224882). Also: nearly all actives have a fitted effect of over 35% in size. The gist of the method: as §3
Assay [10] is described as follows: A CellTox Green Cytotoxicity Assay to monitor cytotoxicity in HepG2 cells - 32 hour (AID 1224883). Also: nearly all actives have a fitted effect of over 50% in size. The gist of the method:
as §3

The nature of assay [11]: A CellTox Green Cytotoxicity Assay to monitor cytotoxicity in HEK293 cells - 8 hour (AID 1224884). Also: nearly all actives have a fitted effect of over 35% in size. Also: potency is read from the fitted curve at half-maximal effect. The gist of the method:
as §2

Assay [12] in a line: qHTS RealTime-Glo MT Cell Viability Assay in HepG2 cells - 16 hour (AID 1224885). Also: nearly all actives have a fitted effect of over 50% in size. The method in brief:
as §4

A short description of assay [13]: qHTS RealTime-Glo MT Cell Viability Assay in HEK293 cells - 24 hour (AID 1224886). Also: top concentration of the series differs between compounds; nearly all actives have a fitted effect of over 50% in size. The gist of the method: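 Assay medium contained NanoLuc luciferase plus cell-permeant prosubstrate, added with HEK293 cells at 600 cells/well. After 5 h at 37 C/5% CO2 compounds were added; plates stayed at 37 C for 40 h with serial luminescence reads.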
Assay [14] can be described thus: qHTS RealTime-Glo MT Cell Viability Assay in HEK293 cells - 8 hour (AID 1224887). The gist of the method: as §1
Assay [15] can be described thus: A CellTox Green Cytotoxicity Assay to monitor cytotoxicity in HEK293 cells - 16 hour (AID 1224888). Also: nearly all actives have a fitted effect of over 35% in size. The gist of the method: as §2
A short description of assay [16]: qHTS RealTime-Glo MT Cell Viability Assay in HepG2 cells - 0 hour (AID 1224889). Also: nearly all actives have a fitted effect of over 50% in size. The gist of the method: as §4
Assay [17] is described as follows: A CellTox Green Cytotoxicity Assay to monitor cytotoxicity in HepG2 cells - 8 hour (AID 1224890). Also: nearly all actives have a fitted effect of over 45% in size. The gist of the method:
as §3

Assay [18] is described as follows: qHTS assay to identify small molecule antagonists of the estrogen receptor alpha (ER-alpha) signaling pathway using the BG1 cell line in the presence of 0.1 nM 17-beta-estradiol - cell viability counter screen (AID 1259241). Also: nearly all actives have a fitted effect of over 40% in size. The gist of the method:
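Measures cytotoxicity alongside the ER-alpha antagonist readout: VM7Luc4E2 cells, charcoal-stripped serum, 0.1 nM 17beta-estradiol final, 22 hr compound incubation at 37C, CellTiter-Fluor fluorescence.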

The nature of assay [19]: qHTS assay to identify small molecule antagonists of the androgen receptor (AR) signaling pathway using the MDA cell line in the presence of 0.5 nM R1881 - cell viability counter screen (AID 1259242). Also: nearly all actives have a fitted effect of over 45% in size. The method in brief:
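Fluorescence from CellTiter-Fluor, which reports protease activity of live cells, was read 30 min after reagent addition to MDA-kb2 cells that had been incubated 16 hr with compound and 0.5 nM R1881.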

The target in assay [20] is Androgen receptor (Homo sapiens) (UniProt P10275). Briefly: qHTS assay to identify small molecule antagonists of the androgen receptor (AR) signaling pathway using the MDA cell line in the presence of 0.5 nM R1881 (AID 1259243). Also: nearly all actives have a fitted effect of over 50% in size. Also: potency is read from the fitted curve at half-maximal effect. The gist of the method:
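Inhibition of R1881 (0.5 nM final) induced reporter signal was measured in human MDA-kb2 cells; note the MMTV promoter also responds to GR. Exposure lasted 16 hr at 37C.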
% is scaled to controls: 0 for no effect and ±100 for the full control effect.

Sequence of Androgen receptor (Homo sapiens) (P10275 whole entry, looked up): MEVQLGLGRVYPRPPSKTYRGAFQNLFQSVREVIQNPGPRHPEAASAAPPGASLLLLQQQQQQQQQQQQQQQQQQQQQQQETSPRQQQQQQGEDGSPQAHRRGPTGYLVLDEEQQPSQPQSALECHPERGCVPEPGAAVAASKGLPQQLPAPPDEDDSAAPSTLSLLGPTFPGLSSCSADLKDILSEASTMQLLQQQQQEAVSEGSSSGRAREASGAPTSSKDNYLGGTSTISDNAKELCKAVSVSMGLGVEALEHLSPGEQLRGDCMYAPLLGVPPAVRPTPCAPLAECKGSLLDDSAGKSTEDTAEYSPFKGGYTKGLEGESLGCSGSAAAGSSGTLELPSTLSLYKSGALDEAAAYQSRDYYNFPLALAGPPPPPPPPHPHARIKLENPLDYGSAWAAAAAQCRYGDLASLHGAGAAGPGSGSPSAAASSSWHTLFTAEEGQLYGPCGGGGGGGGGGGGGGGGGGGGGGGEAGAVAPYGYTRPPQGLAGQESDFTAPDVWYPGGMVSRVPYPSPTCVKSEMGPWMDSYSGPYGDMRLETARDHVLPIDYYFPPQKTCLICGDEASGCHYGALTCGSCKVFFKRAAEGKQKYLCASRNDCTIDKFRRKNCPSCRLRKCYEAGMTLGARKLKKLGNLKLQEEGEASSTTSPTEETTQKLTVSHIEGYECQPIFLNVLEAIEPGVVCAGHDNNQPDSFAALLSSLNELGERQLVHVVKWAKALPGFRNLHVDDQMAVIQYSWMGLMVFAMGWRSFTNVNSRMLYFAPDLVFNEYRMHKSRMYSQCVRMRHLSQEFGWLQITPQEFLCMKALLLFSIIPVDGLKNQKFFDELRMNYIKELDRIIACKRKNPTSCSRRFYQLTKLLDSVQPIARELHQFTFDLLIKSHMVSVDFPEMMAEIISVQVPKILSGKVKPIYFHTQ

As for `CN(N=O)c1ccccc1`, in assay [1], the max response was 9.26% (inactive) and 4.33% (inactive). Moreover, the Potency result in [2], in [3], in [5], in assay [6], in [8] and in assay [9] was “inactive” throughout. In addition, the Potency result in assay [10], in [11], in assay [13], in assay [15], in assay [17] and in [18] was “inactive” each time. Also, the outcome in [4], in assay [7], in assay [12], in [14], in assay [16] and in assay [19] was inactive.
`CCCCN(CC)C(=O)SCCC`: in [1], the max response was 0.284% (inactive). Moreover, the Potency result in assay [2], in [3], in assay [5], in assay [6], in assay [8] and in assay [9] was “inactive” each time. The Potency entry in [10], in assay [11], in [13], in assay [15], in assay [17] and in [18] was “inactive” each time. The Potency entry in [20] was “inactive”. For the same compound, the outcome in assay [4], in assay [7], in [12], in [14], in [16] and in [19] was inactive.
With `CC(C)OC(=O)Nc1ccccc1`, in assay [1], the max response was 1.67% (inactive) and 0.253% (inactive). The Potency result in assay [2], in [3], in assay [5], in [6], in [8] and in [9] was “inactive” in each case. In addition, the Potency result in [10], in assay [11], in assay [13], in assay [15], in [17] and in assay [18] was “inactive” in each case. Further, the call in [4], in assay [7], in assay [12], in assay [14], in assay [16] and in assay [19] was inactive.
As to `O=C(NC(=O)c1c(F)cccc1F)Nc1cc(Cl)c(OC(F)(F)C(F)C(F)(F)F)cc1Cl` (stereo not drawn), the max response in [1] is -33.5% (inactive). In addition, the Potency result in assay [2], in assay [3], in [5], in assay [6], in assay [8] and in assay [9] was “inactive” in each case. Also, the Potency entry in assay [10], in assay [11], in [13], in assay [15], in [17] and in assay [18] was “inactive” in each case. In addition, the outcome in assay [4], in assay [7], in assay [12], in assay [14], in assay [16] and in assay [19] was inactive. In [20], the Potency is 19.3 µM (active) and 26.6 µM (active).
With `COCCl`, in [1], the max response was -4.66% (inactive) and 2.93% (inactive). For the same compound, the Potency result in assay [2], in assay [3], in assay [5], in [6], in [8] and in assay [9] was “inactive” throughout. The Potency entry in [10], in assay [13], in assay [15], in assay [17], in assay [18] and in [20] was “inactive” each time. The compound was called inactive in assay [4], in [7], in [12], in assay [14], in [16] and in assay [19]. The Potency in [11] is 22.7 µM (active) and inactive.
In the case of `C#CCN(C)[C@H](C)Cc1ccccc1`, the max response in [1] is 3.52% (inactive) and 3.78% (inactive). Also, the Potency entry in assay [2], in assay [3], in assay [5], in assay [6], in assay [8] and in assay [9] was “inactive” in each case. Moreover, the Potency result in assay [10], in assay [11], in [13], in [15], in [17] and in assay [18] was “inactive” each time. The outcome in [4], in assay [7], in assay [12], in assay [14], in assay [16] and in [19] was inactive.
As to `C#CC(C)(C)NC(=O)c1cc(Cl)cc(Cl)c1`, the max response in assay [1] is -9.66% (inactive). In addition, the Potency entry in assay [2], in [3], in assay [5], in assay [6], in assay [8] and in assay [9] was “inactive” throughout. The Potency entry in assay [10], in assay [11], in assay [13], in assay [15], in [17] and in [18] was “inactive” throughout. For the same compound, the outcome in assay [4], in assay [7], in assay [12], in [14], in assay [16] and in assay [19] was inactive.
As for `COC(=O)c1ccccc1C(=O)OC`, in assay [1], the max response is -6.01% (inactive) and 4.81% (inactive). The Potency entry in [2], in assay [3], in assay [5], in [6], in assay [8] and in assay [9] was “inactive” throughout. The Potency entry in assay [10], in assay [11], in assay [13], in assay [15] and in assay [18] was “inactive” in each case. Besides, the outcome in [4], in [7], in assay [12], in assay [14], in assay [16] and in assay [19] was inactive.
Regarding `ClCCBr`, the max response in assay [1] is -0.15% (inactive) and 0.955% (inactive). Also, the Potency entry in assay [2], in assay [3], in [5], in assay [6], in [8] and in [9] was “inactive” throughout. In addition, the Potency result in [10], in assay [11], in assay [13], in assay [15], in assay [17] and in [18] was “inactive” throughout. Further, the compound was classed as inactive in [4], in assay [7], in [12], in assay [14], in [16] and in assay [19].
As to `CCOP(=S)(OCC)SCCSCC`, in [1], the max response was 5.05% (inactive) and 1.7% (inactive). Besides, the Potency result in assay [2], in [3], in [5], in [6], in [8] and in assay [9] was “inactive” in each case. Besides, the Potency result in assay [10], in [11], in assay [13], in assay [15] and in assay [18] was “inactive” each time. The compound was classed as inactive in assay [4], in assay [7], in assay [12], in assay [14], in assay [16] and in assay [19].
In the case of `CC(C#N)CCC#N` (stereo not drawn), the max response in assay [1] was 6.71% (inactive) and -8.28% (inactive). In addition, the Potency entry in [2], in [3], in assay [5], in [6], in assay [8] and in assay [9] was “inactive” throughout. Besides, the Potency result in assay [10], in assay [11], in assay [13], in assay [15] and in assay [18] was “inactive” throughout. Moreover, the compound was classed as inactive in assay [4], in assay [7], in assay [12], in assay [14], in [16] and in assay [19].
In the case of `CCNc1nc(NC(C)C)nc(SC)n1`, the max response in assay [1] was -1.45% (inactive). Further, the Potency result in [2], in assay [3], in [5], in assay [6], in assay [8] and in assay [9] was “inactive” throughout. The Potency entry in [10], in assay [11], in assay [13], in assay [15], in assay [17] and in assay [18] was “inactive” in each case. Besides, in [20], the Potency entry is “inactive”. Besides, the compound was called inactive in assay [4], in assay [7], in assay [12], in [14], in assay [16] and in assay [19].
For `Oc1ccccc1Cl`, in assay [1], the max response was 9.22% (inactive) and 18.7% (inactive). Further, the Potency result in assay [2], in assay [3], in [5], in [6], in [8] and in assay [9] was “inactive” each time. For the same compound, the Potency result in assay [10], in assay [11], in assay [13], in [15], in assay [17] and in assay [18] was “inactive” in each case. In addition, the compound was called inactive in [4], in [7], in [12], in assay [14], in [16] and in [19].
